Bioassay records from PubChem.
Shown are actives, neighbours in structure and some others; about 2.4% of the full set was active somewhere.
D2 PAM-1 – HTS Assay for Positive Allosteric Modulators of the Human D2 Dopamine Receptor: Primary Screen for Potentiators; D(2) dopamine receptor (Homo sapiens), P14416; HEK293 T-REx D2, calcium flux, EC20 dopamine potentiation; potentiation, % at 10 µM; 340,000 compounds, 0.34% hits; AID 485347, 2010;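 active = potentiation over 3 SD above the plate norm, cut at about 30% in these data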; note: 0% is about no effect
Target sequence (P14416 whole entry, looked up): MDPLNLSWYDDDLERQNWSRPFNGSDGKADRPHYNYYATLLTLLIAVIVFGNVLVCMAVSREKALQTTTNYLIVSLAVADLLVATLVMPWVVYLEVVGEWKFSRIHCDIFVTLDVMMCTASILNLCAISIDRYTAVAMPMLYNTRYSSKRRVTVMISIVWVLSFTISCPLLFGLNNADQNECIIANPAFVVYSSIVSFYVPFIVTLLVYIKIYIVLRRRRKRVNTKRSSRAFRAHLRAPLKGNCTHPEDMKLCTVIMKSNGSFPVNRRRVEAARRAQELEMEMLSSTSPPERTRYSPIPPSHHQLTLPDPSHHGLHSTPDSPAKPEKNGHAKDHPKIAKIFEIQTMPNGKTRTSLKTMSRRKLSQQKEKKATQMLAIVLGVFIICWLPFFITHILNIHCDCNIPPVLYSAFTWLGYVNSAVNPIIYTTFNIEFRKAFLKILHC
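Calcium flux readout, no-wash dye, 1 read/s. Inducible HEK293 Trex D2 line, overnight 30 C. Compound alone 180 s (agonist flags), then EC20 dopamine, another 180 s to score potentiation.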
D2 ag-1 – Beta-Arrestin HTS for Positive Allosteric Modulators of the Human D2 Dopamine Receptor: Agonists. D(2) dopamine receptor (Homo sapiens), P14416. DiscoveRx PathHunter D2 beta-arrestin, luminescence, 90 min; 100% = 57 uM dopamine signal. activation, % (concentration not given with the values). 360,000 compounds, 0.084% hits. AID 624465, 2012; in the data active = activation above about 40%; inconclusive = between about 15% and that limit
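DiscoveRx PathHunter D2 beta-arrestin cells (2,100/well) attached overnight, then compound-stimulated 90 min at 37 C in HBSS/10 mM HEPES/0.1% Tween-20 buffer; beta-galactosidase complementation read by luminescence after 1 h at ambient temperature. Dopamine 57 uM final (EC100) as control.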
D2 PAM-2 – Beta-Arrestin HTS for Positive Allosteric Modulators of the Human D2 Dopamine Receptor: Potentiators; AID 624464, 2012; D(2) dopamine receptor (Homo sapiens), P14416; DiscoveRx D2 beta-arrestin cells, luminescence, 90 min; 100% = 57 uM dopamine signal; potentiation, % (no concentration beside the values); 360,000 compounds, 0.23% hits; in the data active = potentiation above about 50%; inconclusive = mostly about 30% to 49%
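PathHunter D2 cells, attached overnight at 37 deg C, received compound in DMSO plus dopamine at EC20 (50 nM final) for 90 min at 37 deg C. Beta-arrestin recruitment was read as luminescence after 1 h with detection reagent at ambient temperature.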
D2 antagonist – HTS Assay for Allosteric Antagonists of the Human D2 Dopamine Receptor: Primary Screen for Antagonists; D(2) dopamine receptor (Homo sapiens), P14416; HEK293 TREx D2 cells, calcium flux, dopamine EC80; 340,000 compounds, 2% hits; inhibition, % at 10 µM; in the data active = inhibition above about 30%; inactive = below that, where a call was filed; note: 0% is about no effect
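Inhibition of EC80 dopamine-driven calcium flux, recorded kinetically, defines activity here; cells are a tetracycline-induced HEK293 T-REx line expressing force-coupled D2.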
D2 ag-2 – HTS Assay for Allosteric Agonists of the Human D2 Dopamine Receptor: Primary Screen for Agonists; D(2) dopamine receptor (Homo sapiens), P14416; HEK293 T-REx D2 cells, calcium flux agonist mode; activation, % at 2 µM; 340,000 compounds, 0.53% hits;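 active = activation over 3 SD above normal in the single-dose calcium agonist read, cut at about 30% in these data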; note: 0% is about no effect
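HEK293 Trex D2 cells, tetracycline-induced, o/n 30 C 5% CO2; no-wash Ca dye, RT 30–90 min; 10-cycle baseline, 23 nl cpd added, kinetic Ca read 180 s; agonist hits = positive Ca response.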
Starred values were filed as active, the others as inactive; ? = inconclusive; . = not tested or not shown.

SMILES	D2 PAM-1	D2 ag-1	D2 PAM-2	D2 antagonist	D2 ag-2
Cc1ccc(CNC(=O)c2cc(=O)c3cc(C)c(C)cc3o2)cc1	-24.6	.	.	.	-0.8
O=C(NNC(=O)c1cccs1)c1ccc([N+](=O)[O-])cc1	2.1	-3.2	-9.2	61.3*	1.0
COc1ccc(C2(c3ccc(OC)cc3)NC(=O)N(CC(=O)NC(C)C)C2=O)cc1	1.6	-2.2	-4.5	-13.9	1.2
COc1cc(OC)cc(C(=O)N2CCN(C(=O)c3cccc(F)c3)CC2)c1	-1.1	0.8	5.5	30.8*	0.2
COc1ccc2c(C)cc(=O)oc2c1OCC(O)CN1CCOCC1 (stereo not drawn)	.	-7.3	-12.3	.	.
COc1ccc(C/C(N)=N/OC(=O)C(c2ccccc2)c2ccccc2)cc1OC	-0.4	7.4	50.1*	-16.6	1.0
CC(C)[C@H](NC(=O)c1ccccc1)C(=O)OCC(=O)NCc1ccc(F)cc1	-6.6	-9.7	-4.6	9.4	-0.4
O=C(NC1CCN(Cc2ccccc2)CC1)c1c(Cl)cccc1Cl	4.0	-2.5	-25.2	-6.0	0.5
CCC(=O)N1CCc2cc(S(=O)(=O)CCC(=O)NCCc3ccc(OC)c(OC)c3)ccc21	2.4	-0.4	-13.4	36.6*	-0.1
Cc1cc(C(=O)N/N=C/c2cn[nH]c2-c2ccccc2)cs1	-21.1	-3.0	-18.6	30.3*	0.4
CCOC(=O)/C(C#N)=C/c1ccc(-c2ccccc2)o1	-5.4	.	.	.	0.2
O=C1OC(N2CCN(C(=O)C3CCCO3)CC2)c2ccccc21 (stereo not drawn)	-5.4	2.8	55.0*	-11.2	0.3
COc1ccccc1NC(=O)c1sc2nc(C)c(C(=O)Nc3ccc(C)cc3C)c(-c3ccco3)c2c1N	14.5	.	.	.	1.4
CC(=O)C1CCC2C3CCC4=CC(=O)CCC4(C)C3(Br)C(=O)CC12C (stereo not drawn)	.	10.6	61.3*	.	.
Cc1cc(C)cc(C(=O)NCC(=O)OCC(=O)NCC(F)(F)F)c1	-2.5	-3.1	5.0	4.3	0.9
Cc1ccc(S(=O)(=O)N(CC(=O)N2CCOCC2)CC(=O)N2CCOCC2)cc1	31.1*	-1.5	-6.1	4.9	0.1
Nc1cc(S(=O)(=O)N2CCCCC2)ccc1N1CCOCC1	-2.7	0.2	3.8	31.5*	2.8
CCOc1cccc(CN2CCCC(N3CCN(c4cccc(Cl)c4)CC3)C2)c1O (stereo not drawn)	-9.0	-2.3	-21.2	36.6*	8.0
COc1ccccc1C/C(N)=N/OC(=O)c1cccc([N+](=O)[O-])c1C	-0.9	?	136.3*	4.8	-1.4
O=C(NC1CCCCC1)c1ccc(CS(=O)(=O)Cc2ccccc2F)o1	-0.6	-0.7	-4.4	43.8*	1.3
CC1=CCC(C(=O)O)C(C(=O)NC2CCCCC2)C1 (stereo not drawn)	20.4	0.7	-3.9	44.6*	1.9
COc1cc(CNCCCN2CCOCC2)cc(Br)c1OCc1ccc(Cl)cc1	-5.9	4.2	2.5	-1.6	3.2
COc1ccc(C(=O)Nc2ccc(N3CCN(Cc4ccccc4)CC3)cc2)cc1	-8.5	-9.7	1.7	5.7	0.7
N=C1/C(=C/c2cccn2Cc2ccc(F)cc2)C(=O)N=C2SC=CN12	-0.4	-1.7	9.8	14.8	-0.8
Cc1ccc(-c2ccc(CCC(=O)O)n2C(C)C)cc1	15.5	-1.5	-7.3	32.6*	-0.1
CC1=C(C(N)=O)C(c2cccc(Br)c2)n2nc(SCc3ccccc3Cl)nc2N1 (stereo not drawn)	5.3	.	.	.	1.4
CCCCNC(=S)Nc1ccc(Cl)cc1	-3.1	-3.0	-20.7	4.4	1.1
